In all, about 3,200 compounds went through this assay and about 300 (9.4%) showed activity. The sample as a whole holds a higher share of actives than the screen did.
Tested on: A673/TR/shEF
Assay: cell viability (LOESS-normalised, relative to median of negative controls) (log2 ratio); higher = more viable cells (less compound effect), active = hit call of the paper (over 3 MAD below the median)
Details: treatment time: 72 h
In short: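 Doxycycline, present or absent from 24 h before compounds, was used to induce EWS-FLI1 shRNA knockdown in A673/TR/shEF Ewing sarcoma cells at 1,500 per well in 384-well plates. Cells then received library compounds at two or more concentrations, or DMSO controls, for three days. Viability was measured by CellTiter-Glo luminescence on an Envision reader, and per-plate LOESS correction, division by the negative-control median and log2 transformation followed.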

[1] = 0.25 µM, library screen: screen1, EWS-FLI1 expression: high (no doxycycline)
[2] = 0.25 µM, library screen: screen1, EWS-FLI1 expression: low (doxycycline-induced shRNA knockdown)
[3] = 2.5 µM, library screen: screen1, EWS-FLI1 expression: high (no doxycycline)
[4] = 2.5 µM, library screen: screen1, EWS-FLI1 expression: low (doxycycline-induced shRNA knockdown)
[5] = 0.103 µM, library screen: screen3, EWS-FLI1 expression: high (no doxycycline)
[6] = 0.103 µM, library screen: screen3, EWS-FLI1 expression: low (doxycycline-induced shRNA knockdown)
[7] = 0.308 µM, library screen: screen3, EWS-FLI1 expression: high (no doxycycline)
[8] = 0.308 µM, library screen: screen3, EWS-FLI1 expression: low (doxycycline-induced shRNA knockdown)
[9] = 0.926 µM, library screen: screen3, EWS-FLI1 expression: high (no doxycycline)
[10] = 0.926 µM, library screen: screen3, EWS-FLI1 expression: low (doxycycline-induced shRNA knockdown)
[11] = 2.8 µM, library screen: screen3, EWS-FLI1 expression: high (no doxycycline)
[12] = 2.8 µM, library screen: screen3, EWS-FLI1 expression: low (doxycycline-induced shRNA knockdown)
[13] = 8.3 µM, library screen: screen3, EWS-FLI1 expression: high (no doxycycline)
[14] = 8.3 µM, library screen: screen3, EWS-FLI1 expression: low (doxycycline-induced shRNA knockdown)
[15] = 25 µM, library screen: screen3, EWS-FLI1 expression: high (no doxycycline)
[16] = 25 µM, library screen: screen3, EWS-FLI1 expression: low (doxycycline-induced shRNA knockdown)

Measured: cell viability (log2)

COc1ccccc1-c1coc2cc(O)ccc2c1=O
inactive: [1] 0.111 | [2] 0.0685 | [3] 0.111 | [4] -0.0147

COc1cc(C(=O)O)c(O)c2c1OCO2
inactive: [1] -0.00582 | [2] -0.144 | [3] 0.116 | [4] -0.0061

C[C@@H]1C[C@H]2[C@@H]3C[C@H](F)C4=CC(=O)C=C[C@]4(C)[C@@]3(F)[C@@H](O)C[C@]2(C)[C@H]1C(=O)COC(=O)C(C)(C)C
inactive: [1] 0.00935 | [2] -0.0577 | [3] 0.0831 | [4] -0.0529

COc1cc(O)c(C(=O)c2ccccc2)c(OC)c1
inactive: [1] 0.0618 | [2] 0.0186 | [3] 0.0469 | [4] 0.0894

OC[C@H]1O[C@@](CO)(O[C@H]2O[C@H](CO)[C@@H](O)[C@H](O)[C@H]2O)[C@@H](O[C@H]2O[C@H](CO)[C@@H](O)[C@H](O)[C@H]2O)[C@@H]1O
inactive: [1] 0.0123 | [2] 0.0415 | [3] 0.0346 | [4] 0.126

COCCOC(=O)C1=C(C)NC(=S)NC1c1ccccc1OC (configuration not stated)
inactive: [1] 0.0949 | [2] 0.0382 | [3] 0.0563 | [4] 0.0651

C=CC(C)(CCC1C(=C)CC(OC(C)=O)C2C(C)(C)CCCC12C)OC(C)=O (configuration not stated)
inactive: [1] 0.025 | [2] 0.066 | [3] 0.163 | [4] -0.0558

O=C1[C@H](Cc2ccc(O)cc2)N2C(=O)CCN(C(=O)NCc3ccccc3)[C@H]2CN1Cc1cccc2ccccc12
inactive: [5] -0.0101 | [6] 0.068 | [7] 0.0453 | [8] 0.0327 | [9] 0.0157 | [10] 0.0736 | [11] 0.0365 | [12] 0.0441 | [13] -0.0756 | [14] -0.205
active: [15] -1.07 | [16] -1.18

O=C(O)[C@@H]1C2CC3c4[nH]c5ccccc5c4CCN3CC2CC[C@@H]1O (some centres not stated)
inactive: [1] 0.0321 | [2] 0.0471 | [3] 0.097 | [4] 0.142

Nc1ccn([C@@H]2O[C@H](CO)[C@@H](O)[C@@H]2O)c(=O)n1
inactive: [6] -0.0158 | [1] 0.0194 | [2] 0.174 | 0.25 µM, library screen: screen2, EWS-FLI1 expression: low (doxycycline-induced shRNA knockdown) 0.162 | [7] -0.0966 | [8] 0.00929 | [10] -0.00593 | [4] 0.0115 | 2.5 µM, library screen: screen2, EWS-FLI1 expression: low (doxycycline-induced shRNA knockdown) -0.0511 | [12] -0.023
active: [5] -0.206 | 0.25 µM, library screen: screen2, EWS-FLI1 expression: high (no doxycycline) -0.179 | [9] -0.377 | [3] -0.85 | 2.5 µM, library screen: screen2, EWS-FLI1 expression: high (no doxycycline) -1.17 | [11] -0.966 | [13] -1.5 | [14] -0.184 | [15] -2.24 | [16] -0.544

Nc1ccn([C@@H]2O[C@H](CO)[C@@H](O)[C@H]2O)c(=O)n1
inactive: [1] 0.138 | [2] 0.019 | [3] 0.237 | [4] 0.0416

Nc1ccn([C@@H]2CS[C@H](CO)O2)c(=O)n1
inactive: [5] 0.125 | [6] 0.0191 | [7] 0.0768 | [8] 0.0559 | [9] 0.0245 | [10] 0.0926 | [11] 0.132 | [12] 0.0391 | [13] 0.0536 | [14] 0.0703 | [15] 0.101 | [16] 0.0951

Nc1ncn([C@H]2C[C@H](O)[C@@H](CO)O2)c(=O)n1
inactive: [5] -0.0304 | [6] 0.0527 | [7] -0.025 | [8] 0.0562 | [9] -0.0731 | [10] 0.022 | [11] -0.0569 | [12] 0.0493 | [13] -0.0462 | [14] 0.058 | [15] -0.117 | [16] 0.0388
